Experimental data from ChEMBL document CHEMBL3988442, “University of Dundee, Small-Polar-MMV Screening Library” (2021).
In all, about 48,000 compounds went through this assay and about 13,000 (27%) showed an effect of 50% or more. This is one part of the list.

Tested on: Wolbachia pipientis
Assay: Anti-Wolbachia Cell-Based Screen
Assay type: functional
Parameters: scale not given: in the data most compounds retested in dose-response had high values
Conditions: 5 µM

Structure (SMILES) | Percent Effect [%]
CCS(=O)(=O)N1CCN(c2cc(-n3cnc(C)c3C)nc(C)n2)CC1 | 9.656
Cc1nc(CN2CCc3ncnc(-c4cccnc4)c3CC2)cs1.O=C(O)C(F)(F)F.O=C(O)C(F)(F)F | 101.9
CN(CCC(F)(F)F)c1nc2ccccc2c(=O)[nH]1 | -5.931
CCC(C)NS(=O)(=O)Cc1cccc(NC(=O)c2cc[nH]c2C)c1 (centres undefined) | 3.733
CCSc1ncc(Cl)c(C(=O)NC(CCSC)C(=O)O)n1 (centres undefined) | 88.5
COCCn1ccnc1CN1CCc2[nH]cnc2C1c1cnn(C)c1C (centres undefined) | 99.98
O=C(NCCCF)Nc1ccc2nc(N3CCOCC3)oc2c1 | 0.7918
Cc1nnc(CN2CCC(N(C)Cc3nnc(C4CC4)n3C)C2)o1 (centres undefined) | -3.428
O=C(O)C(F)(F)F.O=C1NC2(CCN(c3ncccn3)CC2)CC1c1cccnc1 (centres undefined) | -4.388
CC1CCN(CC(O)Cn2cnc3ccsc3c2=O)CC1 (centres undefined) | -6.513
CC(C)=CCN1C[C@H]2CC[C@@H]1CN(C(=O)Cn1c(C)cc(C)nc1=O)C2 | -7.163
COc1ccc(NC(C)C(=O)N2CCN(c3ccccc3)CC2)cn1 (centres undefined) | 11.01
COC(=O)CC(NC(=O)CCn1cccn1)c1ccc(C)cc1 (centres undefined) | -17.18
N#CCC(=O)NCc1nnc2n1CCN(Cc1nccs1)C2 | -14.07
CN(C)Cc1cccc(-c2cccnc2C(=O)NCc2ccccn2)c1 | 107.8
CCc1ccsc1C(=O)N1CCN(CC(C)O)CC1 (centres undefined) | 130.8
C=C(C)COc1cccc(CN(CC)Cc2noc(C)n2)c1 | -43.03
O=C(NCCN1CCOCC1)NCC(O)c1cccc(F)c1 (centres undefined) | -0.6049
O=C1NC2(Cc3ccccc31)CN(CC1CCCC1)C2 | 92.98
O=C(Nc1ccc(F)cc1)N(CCC(F)(F)F)C[C@H](O)CO | -0.3648
Cc1cccc(CN2CCS(=O)(=O)[C@@H]3CCN(S(C)(=O)=O)CC[C@@H]32)n1.O=C(O)C(F)(F)F | -6.526
Fc1cccc2ncnc(NCC3(N4CCOCC4)CCSC3)c12 (centres undefined) | -8.869

Structure (SMILES) | Percent Effect [%]
CCC[C@@H]1CN(C(=O)CCc2ccco2)C[C@H]1NS(C)(=O)=O | -2.62
Nc1ncccc1C(=O)NCc1cccc(Br)c1 | 158
Cc1ccc(CNC(=O)c2c[nH]nc2NC(=O)C2CCC2)cc1 | 4.147
CC1CCN(Cc2ccc(CNC(=O)c3ccn(C)c(=O)c3)cc2)CC1 | 110.1
COc1ccc(N2CCN(C(=O)CCn3nnnc3C)CC2(C)C)cc1 | 5.117
CC(C)c1nccn1-c1cccc(C2CCCN(S(=O)(=O)N(C)C)C2)n1 (centres undefined) | 123.6
c1cncc(OC2CCN(CCn3cc4ccccc4n3)CC2)c1 | 92.09
CSc1nc2ncc3c(=O)n(C)ccc3n2n1 | 108.2
CSc1ccc(NC(=O)NCc2nncn2C2CC2)cc1F | 6.164
CCC1(O)CCCN(c2nc(C(C)(C)C)nc3c2cnn3C)C1 (centres undefined) | -1.49
O=C(c1ccncc1)N1CCN(C(=O)c2coc3ccccc23)CC1 | -6.895
COc1ccc(S(=O)(=O)NC2(CC(N)=O)CCC2)cc1 | 1.65
O=C(Nc1nc(-c2ccccc2)ns1)N1CCN(C(=O)C2CC2)CC1 | -11.4
Cc1ccn2cc(C(=O)N3CCCC3c3c(C)nn(C)c3C)nc2c1 (centres undefined) | 3.405
Cc1cc(C)cc(N2CCN(C(=O)C3CN(C)C(=O)N3)CC2=O)c1 (centres undefined) | 83.41
N#Cc1ncn(CCS(=O)(=O)c2ccc(Cl)cc2)n1 | -0.6249
Cn1nnc2c1C(COCC1CC1)CN(C(=O)C1=CCCC1)C2 (centres undefined) | -1.372
CCc1cnc(C)nc1N1CCS(=O)(=O)CC1 | 16.32
CS(=O)(=O)CCC(=O)NC1(c2cccc(Br)c2)CC1 | -24.79
N[C@@H]1c2ccccc2C2(CCN(C(=O)c3ccc(CO)o3)CC2)[C@H]1O | 13.24
CCCC(C)NCc1cccnc1N1CCN(c2ccccn2)CC1 (centres undefined) | 8.499
CC(C)(C)CC(=O)NCCn1nc(C2CCNC2)c2cccnc21.Cl (centres undefined) | 117.2

Structure (SMILES) | Percent Effect [%]
Cn1cc(CN2C[C@H]3CCC[C@@]3(COCC3CC3)C2)cn1.O=C(O)C(F)(F)F | 101.6
CN(C)C(=O)N1CCN(CCCc2ccccc2)[C@H]2CS(=O)(=O)C[C@H]21 | -9.893
Cc1ccc(OCC(C)NS(C)(=O)=O)cc1C (centres undefined) | 1.577
CC(C)c1nnc2n1CCN(C(=O)COc1ccc(C(N)=O)cc1)C2 | -6.982
Cc1csc(C2CCCCN2C(=O)Cn2cncn2)n1 (centres undefined) | -6.402
Cc1nc(C(=O)N2CC(C)Sc3ccccc32)cs1 (centres undefined) | -0.9397
CN(C)CCC1CCN(Cc2ccn(C)c(=O)c2)CC1 | 112.8
COc1ccc(C(C)=O)c(OCC(=O)NC(C)c2ccc(F)cc2)c1 (centres undefined) | 9.317
CC(C)(C)C(O)CN1CCN(CC(=O)NCC(F)(F)F)CC1 (centres undefined) | 8.391
Cc1cnccc1CN1Cc2ccccc2O[C@]2(CC[C@H](CO)CC2)C1 | 131.4
CCN(Cc1noc(C2CCC2)n1)C(=O)c1cnc2ccccc2c1 | 94.43
Cc1cccc(C(=O)NCc2ccnc(N(C)C)c2)n1 | -3.78
COCC(C)(C)NS(=O)(=O)C1CS(=O)(=O)c2ccccc21 (centres undefined) | 12.05
CCn1c(C)nnc1CN(C)C1CCN(Cc2c(C)noc2C)C1 (centres undefined) | -8.892
Cc1cccc(COCC2c3nnn(C)c3CCN2Cc2ccoc2)n1.O=C(O)C(F)(F)F.O=C(O)C(F)(F)F (centres undefined) | -0.8413
COc1ccc(CNC(=O)N2CCN(CC(O)C3CC3)CC2)cc1.Cl (centres undefined) | 99.74
O=C(NCCOc1ncc(Cl)cc1Cl)NCc1ccncc1 | -21.42
c1cc2n(n1)CC(CNCc1ccc(OCC3CC3)nc1)CN2 (centres undefined) | 1.128
CC(C)N(Cc1ccccc1)Cc1csc(-c2ncccn2)n1 | -35.25
Cc1cc(S(=O)(=O)N2CCCc3cc(F)cc(F)c32)sc1C(=O)O | 6.843
Cc1ccc(F)cc1NC(=O)NCC(C)N1CCOCC1 (centres undefined) | 9.148
CC(NCC1CCN(CCO)CC1)c1ccc(OC(F)(F)F)cc1 (centres undefined) | 5.514

Structure (SMILES) | Percent Effect [%]
CC(C)(C)C(O)CN1CCN(C(=O)c2cccc3ncccc23)CC1 (centres undefined) | 5.5
CCc1nc(-c2noc3ccc(C(=O)N(C)CCOC)cc23)co1 | 2.681
Cn1c(C2CC2)nc2cc(NC(=O)C3CCOC3)ccc21 (centres undefined) | -8.416
Cc1cn2c(n1)CCC(NS(=O)(=O)c1cc(C)sc1C)C2 (centres undefined) | -1.827
CCN(Cc1ccc2c(c1)OCCO2)C(=O)NC(C)Cn1ccnc1 (centres undefined) | 1.976
CN(C)C(=O)CO[C@H]1CN(Cc2ccc3c(c2)OCO3)[C@@H]2COC[C@H]12.O=C(O)C(F)(F)F | 108
Cl.O=C(c1ccnc(C2CCNCC2)c1)N1CCCOCC1 | 107.9
COc1ccc(NC(=O)N2CCCC2c2ccco2)cc1OC (centres undefined) | 20.26
CN(Cc1nc2ccccc2[nH]1)C(=O)CN(C)c1ccc(Cl)cn1 | 9.224
CN1CC(C(=O)N2CCC(Oc3ccccc3Cl)CC2)CC1=O (centres undefined) | 1.662
Cc1nc(CNC(=O)NCC(O)c2ccc(F)cc2F)cs1 (centres undefined) | -3.131
COCCN1C(=O)CC[C@]12CC[C@@H](NC(=O)c1cc(C)on1)CC2 | -11.81
COc1cc(CCC(=O)NC2CC2)ccc1OCC(F)(F)F | -6.568
CCC(=O)N1CCN(C(=O)Nc2ccccc2-c2cccs2)CC1 | -6.486
CCOCC1CN(C(=O)c2ccoc2)Cc2cnn(C)c21 (centres undefined) | 92.74
O=C(NCCc1cccs1)[C@]12COC[C@H]1CN(c1ncccn1)C2.O=C(O)C(F)(F)F | -26.22
OC(CN1CCN(CC2CC2)CC1)c1ccc(Br)cc1 (centres undefined) | 16.18
CC(CNC(=O)c1nnn(-c2ccccc2)c1C(F)(F)F)N(C)C (centres undefined) | 5.891
O=C(N[C@@H]1CN(CC2CC2)[C@@H]2CCCO[C@@H]21)c1cscn1.O=C(O)C(F)(F)F | 102.8
CCc1ncc(CN2CCc3nc4sc(C)cc4c(=O)n3CC2)cn1 | 98.79
CCCS(=O)(=O)N1CCN(c2cc(-n3cccc3)nc(C)n2)CC1 | 64.17
COC(=O)CN1N=C(C(=O)N2CCCC2)S(=O)(=O)c2ccccc21 | 18.69

Structure (SMILES) | Percent Effect [%]
CCn1nc(C)cc1C(=O)N1CCOc2cc(C)ccc21 | -0.2889
CCOc1ccc(CN(CCOC)c2nc(C)nc3oc(C)nc23)cc1 | -12.59
CN(C)c1nc(N2CCCC2)nc2c1CCN(Cc1nccn1C)CC2.O=C(O)C(F)(F)F | 102.1
Cc1noc(CN2CCN(Cc3cccs3)CC2)n1 | 0.5359
Cn1nnc2c1CCN(C(=O)C1CC1)C2COCCN1CCCC1.O=C(O)C(F)(F)F (centres undefined) | -5.654
COc1ccc(OC)c(NC(=O)c2nc3ccccc3n(C)c2=O)c1 | 10.54
Cc1oc(CNC(=O)Cc2cccc(OC(F)F)c2)cc1C(=O)O | 1.075
CC(C(=O)N1CCCCC1)n1nc(-c2cccs2)cc(N)c1=O (centres undefined) | 96.7
CC(C)NC(=O)N1CCC2(COCc3cnc(-c4ccccc4)nc32)C1 (centres undefined) | -4.544
Cc1nc(C2CCCN(C(=O)c3ccco3)C2)no1 (centres undefined) | 13.92
O=C(O)[C@@H]1CN(Cc2cnc(C3CCCCC3)nc2)C[C@H]1C1CC1 | 0.2506
CC(C)Oc1ccc(-c2csc(Cn3ccc(=O)[nH]c3=O)n2)cc1 | -3.236
CC1(C)OCC(CNC(=O)c2cnn(-c3cc(Cl)ccc3Cl)c2N)O1 (centres undefined) | -0.3036
CN(C)Cc1cc(=O)n2c(n1)CN(CC1CCOCC1)CCC2 | -13.06
CCS(=O)(=O)c1ccc2oc([C@H]3CCN(Cc4ccccn4)C3)nc2c1 | -4.332
c1ccc(NCc2cccc(OCCN3CCOCC3)c2)nc1 | 9.722
O=C(NC[C@H]1CCCC[C@H]1O)c1ccc2nc(-c3ccco3)[nH]c2c1 | 114.7
COc1cc(N2CCC3(CC2)OCC(=O)NC3C)ncn1 (centres undefined) | 115.6
Cc1csc(NC(=O)C2(C)CN(C)CCO2)n1 (centres undefined) | 103.9
CN1CCCc2cc(CNC(=O)c3cc[n+]([O-])cc3)ccc21 | 106.3
Cc1noc([C@H]2C[C@H]3OCC[C@H]3N(Cc3ccc(F)cc3)C2)n1.O=C(O)C(F)(F)F | 9.305
